Screens (PubChem)
The list is not random: actives were taken first. Their share in the collection is about 0.93%.
697 NFkB inh: lowers PMA/ionomycin-induced NF-kB signal in 697 B cells. 697 B-cell NF-kB luciferase reporter, 16 h. inhibition, % at 4 µM. 0.33% of 330,000 active. AID 435022; in the data active = inhibition above about 35%
Jurkat NFkB inh: inhibitors of the PMA/ionomycin-induced NF-kB reporter in Jurkat cells. AID 435003. inhibition, % at 4 µM. PMA/ionomycin-induced NF-kB luciferase reporter, luminescence. 0.53% of 330,000 active; in the data active = inhibition above about 50%
F508del corr: CFTR F508del correction in bronchial cells; CFBE cells, YFP halide quenching; stimulated with forskolin plus potentiator P3; % fluorescence drop versus neutral controls; activity (quench increase), % at 7.58 µM; 0.36% of 350,000 active; AID 720511;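 active = mean added fluorescence quench of at least 8% versus neutral control, with both replicates also reaching 8%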;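 note: cells transiently co-express mutant CFTR-F508del with the halide-sensitive YFP; corrector assay measuring rescue of mutant channel to the surface after 24 h compound exposure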
HIF activator: HIF pathway transcriptional activation; U2OS HRE-luciferase reporter, luminescence; normalized: DMSO 0%, desferrioxamine 100%; activation, % at 7.5 µM (by protocol); 0.32% of 300,000 active;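 active = mean activation of at least 10% of the iron chelator positive control signal, with at least half of replicates also reaching 10%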
Jurkat NFkB conf: lowers PMA/ionomycin-induced NF-kB signal in Jurkat cells; shares compounds with Jurkat NFkB inh; Jurkat NF-kB luciferase, 16 h; inhibition, % at 4 µM; 27% of 2,700 active;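 active = inhibition reaching about 45% at 4 µM in either replicate, limit read from the data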
A number is an active result.

What do the screens show for `Cc1ccsc1C(=O)N/N=C/c1ccc2c(c1)OCO2`?
697 NFkB inh: inactive; Jurkat NFkB inh: inactive; F508del corr: inactive; HIF activator: inactive; Jurkat NFkB conf: inactive

What do the screens show for `CCCOc1ccccc1C1CC(=O)Nc2cc3c(cc21)OCCO3` (stereo not drawn)?
697 NFkB inh: inactive; Jurkat NFkB inh: inactive; HIF activator: inactive

Results for CCOC(=O)c1c(NC(=O)CSc2c[nH]c3ccccc23)sc2c1CCC2 ?
697 NFkB inh: inactive; Jurkat NFkB inh: 55; F508del corr: inactive; HIF activator: inactive; Jurkat NFkB conf: inactive

Results for O=C(Cc1ccccn1)NCC[C@H]1CC[C@H](NC(=O)Nc2ccc(C(F)(F)F)cc2)[C@@H](CO)O1 ?
F508del corr: inactive

Results for CC(C)NC(=O)N(C)C[C@H]1Oc2cc(C#CC(C)(C)O)ccc2S(=O)(=O)N([C@@H](C)CO)C[C@@H]1C ?
F508del corr: inactive

Results for CCC(=O)N1CCC2(CC1)CN(CC1CCOCC1)[C@H](CO)c1c2c2ccc(OC)cc2n1C ?
F508del corr: inactive

What do the screens show for `COc1ccc2ccccc2c1/C=N/NC(=O)c1cccc(Br)c1`?
697 NFkB inh: inactive; Jurkat NFkB inh: inactive; HIF activator: inactive

What do the screens show for `Cc1ccc(-n2cc(C(=O)c3ccc(F)cc3)nn2)cc1Cl`?
697 NFkB inh: inactive; Jurkat NFkB inh: inactive; HIF activator: inactive; Jurkat NFkB conf: inactive

How did N#Cc1c(N2CCCC(O)C2)nc(N)c2c(N)nc3c(c12)CC(=O)N3C12CC3CC(CC(C3)C1)C2 (stereo not drawn) do in these assays?
697 NFkB inh: inactive; Jurkat NFkB inh: 85; HIF activator: inactive; Jurkat NFkB conf: inactive

How did CN(C)CC#Cc1cccc(-c2nc(C(=O)N[C@@H]3CCN(Cc4ccccc4)C3)cc3c2[C@H](CCO)N(S(=O)C(C)(C)C)C3)c1 (stereo partly drawn) do in these assays?
F508del corr: inactive

What do the screens show for `CC1=CC(C)(C)N(S(=O)(=O)c2ccc(F)cc2)c2ccccc21`?
697 NFkB inh: inactive; Jurkat NFkB inh: inactive; F508del corr: inactive; HIF activator: inactive

How did CCN(CC(=O)NCc1ccc(F)cc1)C(=O)/C=C/c1ccc(OC)c(S(=O)(=O)NC(C)C)c1 do in these assays?
697 NFkB inh: inactive; Jurkat NFkB inh: 50.5; F508del corr: inactive; HIF activator: inactive; Jurkat NFkB conf: inactive

What do the screens show for `C=C(C)CN(CC)c1nc(N)c2c(N)nc3c(c2c1C#N)CC(=O)N3C12CC3CC(CC(C3)C1)C2`?
697 NFkB inh: inactive; Jurkat NFkB inh: inactive; HIF activator: inactive

How did CC(NCc1ccc(-c2ccccc2)cc1)C(O)c1ccccc1 (stereo not drawn) do in these assays?
697 NFkB inh: inactive; Jurkat NFkB inh: 55; HIF activator: inactive; Jurkat NFkB conf: inactive

How did CC(C)NC(=O)N(C)C[C@@H]1Oc2ccc(NS(=O)(=O)c3cccs3)cc2C(=O)N([C@@H](C)CO)C[C@H]1C do in these assays?
F508del corr: inactive

Results for Cc1sc(NC(=O)c2ccco2)nc1-c1ccccc1 ?
697 NFkB inh: inactive; Jurkat NFkB inh: inactive; HIF activator: inactive; Jurkat NFkB conf: inactive

What do the screens show for `C/C(=N\Nc1nncc2ccccc12)c1ccc(C(C)(C)C)cc1`?
697 NFkB inh: inactive; Jurkat NFkB inh: inactive; HIF activator: inactive

What do the screens show for `CCNC(=O)C[C@H]1CC[C@@H]2[C@H](COC[C@H](O)CN2Cc2ccc(Cl)c(Cl)c2)O1`?
F508del corr: inactive

Results for C[C@H](CO)N1C[C@H](C)[C@@H](CN(C)C(=O)c2ccc(F)cc2)Oc2cc(C3=CCCCC3)ccc2S1(=O)=O ?
F508del corr: inactive

Results for COc1ccccc1C#Cc1ccc2c(c1)O[C@@H](CN(C)Cc1ccccc1)[C@@H](C)CN([C@H](C)CO)S2(=O)=O ?
F508del corr: inactive

How did O=C1N=C(N2CCCCC2)S/C1=C\c1ccccc1F do in these assays?
697 NFkB inh: inactive; Jurkat NFkB inh: inactive; F508del corr: inactive; HIF activator: inactive

What do the screens show for `Cc1cc2nnc(SCC(=O)NCc3cccs3)n2c2ccccc12`?
697 NFkB inh: inactive; Jurkat NFkB inh: inactive; HIF activator: inactive

How did COc1cccc(-c2cc(C(=O)NC3CCCC3)no2)c1 do in these assays?
697 NFkB inh: inactive; Jurkat NFkB inh: inactive; HIF activator: inactive; Jurkat NFkB conf: inactive

How did CCOc1ccccc1N1CC(O)=C(c2nc3ccccc3s2)C1=N do in these assays?
697 NFkB inh: inactive; Jurkat NFkB inh: 59.2; F508del corr: inactive; HIF activator: inactive; Jurkat NFkB conf: inactive

What do the screens show for `Cc1cc(C)c2c(N)c(C(=O)Nc3ccccc3Br)sc2n1`?
697 NFkB inh: inactive; Jurkat NFkB inh: inactive; F508del corr: inactive; HIF activator: inactive

Results for CCOc1ccc(NCC(=O)N/N=C/C=C/c2ccccc2)cc1 ?
697 NFkB inh: inactive; Jurkat NFkB inh: inactive; F508del corr: inactive; HIF activator: inactive

How did CC(=O)Nc1ccc(S(=O)(=O)N2c3ccccc3C(C)=CC2(C)C)cc1 do in these assays?
697 NFkB inh: inactive; Jurkat NFkB inh: 62.5; F508del corr: 9.5; HIF activator: inactive; Jurkat NFkB conf: 53.2

Results for COc1ccc2c3c(n(C)c2c1)[C@H](CO)N(C(=O)CN(C)C)CC31CN(Cc2cccnc2)C1 ?
F508del corr: inactive

What do the screens show for `COc1ccc(-c2cn3cc(C)ccc3n2)cc1Br`?
697 NFkB inh: inactive; Jurkat NFkB inh: inactive; F508del corr: inactive; HIF activator: inactive; Jurkat NFkB conf: inactive

What do the screens show for `CN1CCN(C2Cc3cc(F)ccc3Sc3ccc(Cl)cc32)CC1` (stereo not drawn)?
697 NFkB inh: inactive; Jurkat NFkB inh: inactive; F508del corr: inactive; HIF activator: inactive

Results for Cc1cc(C)c(C#N)c(SCc2ccccc2[N+](=O)[O-])n1 ?
697 NFkB inh: inactive; Jurkat NFkB inh: inactive; HIF activator: inactive

Results for CC(=O)c1cccc(NC(=O)c2cc(-c3cccs3)on2)c1 ?
697 NFkB inh: inactive; Jurkat NFkB inh: inactive; F508del corr: inactive; HIF activator: inactive

How did CN(Cc1ccccc1)S(=O)(=O)c1ccc(NC(=S)NC(=O)C2CCCC2)cc1 do in these assays?
697 NFkB inh: inactive; Jurkat NFkB inh: 62.5; F508del corr: 13.9; HIF activator: inactive; Jurkat NFkB conf: inactive

How did C=C1C(=O)[C@@]23[C@H](O)C[C@@H]4C(C)(C)CC[C@H](O)[C@@]4(C)[C@@H]2CC[C@@H]1[C@H]3O do in these assays?
697 NFkB inh: inactive; Jurkat NFkB inh: 71; F508del corr: inactive; HIF activator: inactive; Jurkat NFkB conf: inactive

How did CCc1ccccc1NC(=O)Cn1nnc(C(=O)NCc2cccs2)c1N do in these assays?
697 NFkB inh: inactive; Jurkat NFkB inh: 51.1; HIF activator: inactive; Jurkat NFkB conf: inactive

What do the screens show for `CCOC(=O)c1cc(CC)sc1NC(=O)c1cc([N+](=O)[O-])ccc1N1CCOCC1`?
697 NFkB inh: inactive; Jurkat NFkB inh: 59; HIF activator: inactive; Jurkat NFkB conf: inactive

How did Fc1ccccc1N=C1NN=C(c2ccccc2)CS1 do in these assays?
697 NFkB inh: inactive; Jurkat NFkB inh: inactive; F508del corr: inactive; HIF activator: inactive; Jurkat NFkB conf: inactive

Results for C[C@H](CO)N1C[C@H](C)[C@@H](CN(C)Cc2ccc(-c3ccccc3)cc2)Oc2ccc(NC(=O)CCCCCC(=O)Nc3ccccc3N)cc2CC1=O ?
F508del corr: inactive
